Screening results: PubChem, National Center for Advancing Translational Sciences (NCATS)
ATXN viability = cell viability loss in ATXN counter-screen | 400,000 compounds, 0.49% hits | S2 cells (HEK-293 line with an ATXN2-luciferase reporter) viability, CellTiter-Fluor protease fluorescence, 24 h | AID 651635 | Potency, µM (top dose mostly 56.7 µM), hits mostly cytotoxic; further: nearly all actives have a fitted effect of over 40% in size
SW480 rerep = inducers of DNA re-replication in SW480 colon cancer cells; SW480 DNA re-replication, Hoechst DNA content imaging, 48 h; Potency, µM (series often up to 46.1 µM), most hits filed as activators; 340,000 compounds, 1.8% hits; further: nearly all actives have a fitted effect of over 55% in size
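250 cells/well; 23 nL cpd via pin tool; 48 hr, 37 C, 5% CO2; Hoechst 40 min; imager read of total nuclear intensity, ex 405/em 500-530 nm.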
PINK1 expr mod = PINK1 expression modulation | 410,000 compounds, 0.2% hits | Potency, µM (highest dose often 76.6 µM), actives largely listed as activators | PINK1 immunofluorescence, high-content cytometry, 24 h; active means well fitted activation curve with a large enough effect; inconclusive means small, poorly fitted or top-dose-only effect; cell line not stated here; further: nearly all actives have a fitted effect of over 65% in size
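PINK1 protein level read as immunofluorescence by microplate cytometer in a fixed, stained stable cell line after 24 h exposure to five compound concentrations, with CCCP as control.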
IL-1B inflam inh = inflammasome signaling inhibition, IL-1 beta readout. THP-1 LPS/ATP IL-1B secretion, AlphaLISA, 16 h; hits give low values. activity change, % at 57.5 µM. 360,000 compounds, 4.7% hits; in the data active means activity change below about -50%; inconclusive means mostly about -30% to -49%
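THP-1 cells pretreated 1 hr with compounds (up to 57.5 uM final), then stimulated with LPS (250 ng/mL final) plus ATP (1.25 mM final); secreted IL-1B measured by AlphaLISA after 16 hr, decreased signal indicating inhibition.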
ATXN2 expr inh = inhibitors of ATXN2 expression. HEK-293 ATXN2-luciferase reporter, luminescence, 24 h. Potency, µM (highest dose often 57 µM), actives largely listed as inhibitors. 360,000 compounds, 0.72% hits; further: nearly all actives have a fitted effect of over 55% in size
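qHTS (up to 57 uM final) was run with 24 h compound exposure of reporter cells at 37 °C. Each well was multiplexed: SteadyGlo luminescence measured ATXN2-luciferase expression after a fluorogenic Gly-Phe-AFC viability readout (25 uM final).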
MCF10A rerep = DNA re-replication induction in MCF 10a cells; MCF 10A DNA re-replication, Hoechst nuclear intensity, 48 h; Potency, µM (top dose mostly 46.1 µM), actives largely listed as activators; 350,000 compounds, 2.9% hits; AID 624296; further: nearly all actives have a fitted effect of over 50% in size
A number is an active result; . = inactive; ? = inconclusive; / = no result shown; ! = repeats disagree. Compounds with a hit are over-represented: about 7.1% of the library has one in this group of screens. Unless noted, the call rests on the fitted dose curve; in most records, active means well fitted curve in the direction sought with a large enough effect; inconclusive means small, poorly fitted or top-dose-only effect, or another doubt; inactive means no such curve, though single readings can be large; an effect the other way counts as inactive or inconclusive.

SMILES | ATXN viability | SW480 rerep | PINK1 expr mod | IL-1B inflam inh | ATXN2 expr inh | MCF10A rerep
O=C(Cn1c(SCCOc2ccc(Cl)cc2)nc2ccccc21)N1CCCCC1 | / | / | . | / | . | /
NC(=O)c1c(NC(=O)c2cc3ccccc3o2)sc2c1CCC2 | . | ? | . | . | . | ?
Nc1nc(N)c2cc([N+](=O)[O-])ccc2n1 | . | . | . | . | . | .
CN(Cc1cccs1)C(=O)Cn1cnc2cc([N+](=O)[O-])ccc2c1=O | . | . | . | . | . | 0.82µM
COc1cccc(CNC(=O)Cn2c(=O)n3nc(-c4cccc(C)c4)nc3c3ccccc32)c1 | . | / | . | / | . | /
CC1=Nc2ccc(C)cc2/C1=C/c1c(N)n2oc(C)cc2nc1=O | . | . | ? | . | . | 18.4µM
Cn1c(=O)c([N+](=O)[O-])c(Cl)c2ccccc21 | / | 16µM | . | -101 | ? | 3.7µM
CC1CCCCN1C(=O)c1ccc(C(=O)c2ccccc2)cc1 (centres undefined) | ? | . | . | . | . | .
CCN1C(=O)CC(CC(=O)N2CCCCC2c2nccs2)(c2ccccc2C)C1=O (centres undefined) | . | / | . | / | / | /
CCCCCCc1cc2cc(C(=O)NCc3ccccc3)c(=N)oc2cc1O | . | ? | . | . | . | 7.3µM
CNC(=O)c1nnsc1S(=O)(=O)c1ccc(Cl)cc1 | ? | 1µM | . | -98 | ? | 1.5µM
Cc1cc(C)n(C(C[N+](=O)[O-])c2ccc(Cl)cc2)n1 (centres undefined) | ? | ? | . | ? | . | 15µM
Cc1cc(N2C(=O)C(O)=C(C(=O)c3cc4ccccc4o3)C2c2cccc(Br)c2)no1 (centres undefined) | . | . | ? | . | / | 18µM
COC(=O)c1c(C)oc2ccc(N(C(=O)c3ccncc3)S(=O)(=O)c3ccc(OC)cc3)cc12 | / | / | . | / | / | /
CCC(C)n1c(NC(=O)c2ccccc2)c(C#N)c2nc3ccccc3nc21 (centres undefined) | ? | 5.17µM | ? | . | . | 1.3µM
CC(C)NC(=O)Cn1c(=O)nc(-c2ccccc2)c2ccccc21 | / | / | . | / | / | /
CC1Cc2ccccc2N1S(=O)(=O)c1nnc(NC(=O)c2cccc(F)c2)s1 (centres undefined) | ? | / | . | / | ? | /
CC(C)CC1Nc2ncnc(N3CCN(c4ccccn4)CC3)c2N(Cc2ccc(Cl)cc2)C1=O (centres undefined) | ? | . | . | -70! | . | .
COc1cc(/C=C(\C#N)c2nc3ccc(C)cc3[nH]2)ccc1OC(C)C | / | / | . | / | . | /
CC(C)(CNC(=O)c1ccc(-c2ccccc2Cl)o1)N1CCOCC1 | . | . | . | -56 | . | .
CC(C)c1ccc(-c2c(C#N)c(N)nc(SCC(=O)N3CCCCCC3)c2C#N)cc1 | . | . | . | . | . | .
COc1ccc(C=CC(=O)c2ccc([N+](=O)[O-])cc2)cc1 | . | . | . | . | . | .
COC(=O)C1=C(N)Oc2cc(C)n(CC3CCCO3)c(=O)c2C1c1ccccc1OC (centres undefined) | ? | . | . | . | . | .
COc1ccc(-c2nc3cc(C)ccc3cc2CN(C(=O)c2csc(C)n2)C2CC2)cc1OC | . | / | . | / | / | /
O=C(O)COc1ccccc1/C=C1\SC(=O)N(Cc2ccc(F)cc2)C1=O | . | . | . | . | . | 4.61µM
SMILES | ATXN viability | SW480 rerep | PINK1 expr mod | IL-1B inflam inh | ATXN2 expr inh | MCF10A rerep
Cn1c(=O)c([N+](=O)[O-])c(NCc2ccccc2Cl)c2ccccc21 | . | . | . | -79 | . | .
CC(C)(C)c1ccc(-c2cc(-c3ccccc3O)[nH]n2)cc1 | ? | ? | . | -99 | . | 9.2µM
Cc1cc2c(ccc3[nH]onc32)n1 | . | . | . | -60 | . | .
Cc1nn(-c2ccccc2)c(Cl)c1CN(C(=O)CCl)c1cccc2ccccc12 | 28.2µM | ? | . | -98.0 | ? | ?
COc1ccc(CN2CCOc3ccc(CN4CCN(CCO)CC4)cc3C2)c2ccccc12 | . | / | . | / | / | /
Cc1ccnc(NC(=O)c2ccc(Cl)c(NC(=O)c3ccccc3C)c2)c1 | . | . | . | . | . | .
CCCCCCCCCCCCCCCCCCNc1ccn(C2OC(COP(=O)(O)OCC3OC(n4cc(F)c(=O)[nH]c4=O)CC3O)C(O)C2O)c(=O)n1 (centres undefined) | ? | 20.6µM | . | -67.9 | ? | 10.3µM
COc1ccc(NC(=O)CCCS(=O)(=O)c2nc(-c3ccccc3OC)cc(C(F)(F)F)n2)c(OC)c1 | . | / | . | / | . | /
CNc1cc(CSc2ccc(Cl)cc2)nc(C)n1 | . | 5.17µM | . | . | . | .
Cc1ccn2c(Nc3ccc(C(C)C)cc3)c(-c3cccs3)nc2c1 | . | / | . | / | . | /
COC(=O)c1cc(S(=O)(=O)C(C)C)c(S(C)=O)s1 (centres undefined) | . | ? | . | -99.6 | . | .
CCc1ccc(-c2cn3nc(C)c(C)nc3n2)cc1 | / | . | . | . | 5µM | ?
COc1ccc(OC)c(-c2nnc3n(Cc4ccc(C)cc4)c(=O)c4ccccc4n23)c1 | . | / | . | / | . | /
Clc1cccc(-c2ccc(C=Nc3ccc(N4CCOCC4)cc3)o2)c1Cl | . | ? | . | . | / | 21µM
CC(C)c1nnc(NC(=O)c2ccc3c(c2)OCO3)s1 | . | . | . | . | ? | .
Cc1c(/C=N\NC(=O)c2csc3ccccc23)cnn1C | . | 21µM | . | . | . | ?
CCOC(=O)N1CCC(NC(=O)c2ccc3c(c2)N=C(C)c2c(C)ccc(C)c2S3)CC1 | ? | 7.3µM | . | . | / | .
COC(=O)C1=C(N)Oc2cc(N(C)C)ccc2C1c1ccccc1OC (centres undefined) | . | 12µM | . | . | . | 9.2µM
COc1ccc(-c2cc(-c3ccc(C)cc3)n[nH]2)c(O)c1 | ? | ? | . | . | / | .
CC(C)(C)NC(=O)c1cccc(NC(=O)c2ccc(NC(=O)c3ccco3)cc2)c1 | ? | . | / | -70 | . | .
CN(Cc1ccccc1)CC1C2CCC(C2)C1O (centres undefined) | . | . | . | . | . | .
CCc1nc2ccc(C(=O)Nc3cc(-c4ccccc4)ccc3OC)cn2c1N(C)CCC(C)C | ? | / | . | ? | ? | /
CC(c1ccccc1)N(CCC(c1ccccc1)C1CCOC(C)(C)C1)C(=O)c1ccco1 (centres undefined) | . | . | . | . | . | 16µM
COc1ccc(CCNc2ncnc3sc(C(=O)N(C)C)c(C)c23)cc1OC | . | / | . | / | / | /
COc1ccccc1-c1cc(C(F)(F)F)nc(S(=O)(=O)CCCC(=O)Nc2cc(C)on2)n1 | / | 16.4µM | . | -101.8 | ? | 20.6µM
CSc1ncnc2c1cnn2-c1ccc(C)cc1C | . | . | . | . | . | .
